Data as given in the supplement of paper PMC10849652.
Targets with a hit are over-represented here; the source holds about 8,800 in all. About 0.5% of all pairs of compound and target were hits. Unmarked numbers belong to inactive results.

Experiments:
Test in all cases: log2 fold change, soluble protein after heating vs DMSO (PISA); higher = thermal stabilisation; K562 lysate, 10 uM; active = over 0.2 and 3.5 SD of the protein, either way, in both replicates (recomputed)
lapatinib = compound: CS(=O)(=O)CCNCc1ccc(-c2ccc3ncnc(Nc4ccc(OCc5cccc(F)c5)c(Cl)c4)c3c2)o1 [lapatinib]
Procedure, shortened: (§1)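 Dounce homogenisation of K562 pellets in PBS pH 7.4 with 1 mM MgCl2 produced a crude extract, used at 1 mg/mL protein. Exposure to 10 μM compound lasted 30 min, and aliquots were then heated for 3 min across 48°C-58°C, pooled and brought to 0.5% NP-40 at 4°C. The supernatant after 21,000xg for 90 min was quantified by TMTpro 16plex LC-MS/MS with channel sums equalised. Duplicate values are given as log-two fold change in thermal stability relative to solvent controls.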

pictilisib = compound: CS(=O)(=O)N1CCN(Cc2cc3nc(-c4cccc5[nH]ncc45)nc(N4CCOCC4)c3s2)CC1 [pictilisib]
Procedure, shortened: as §1

crizotinib = compound: C[C@@H](Oc1cc(-c2cnn(C3CCNCC3)c2)cnc1N)c1c(Cl)ccc(F)c1Cl [crizotinib]
Procedure, shortened: as §1

[1] = compound: C[C@H](C1=CC=C(C=C1)C(=O)NC2=C3C=CNC3=NC=C2)N
Procedure, shortened: as §1

duvelisib = compound: C[C@H](Nc1ncnc2nc[nH]c12)c1cc2cccc(Cl)c2c(=O)n1-c1ccccc1 [duvelisib]
Procedure, shortened: as §1

gandotinib = compound: Cc1cc(Nc2cc(CN3CCOCC3)c3nc(C)c(Cc4ccc(Cl)cc4F)n3n2)n[nH]1 [gandotinib]
Procedure, shortened: as §1

tozasertib = compound: Cc1cc(Nc2cc(N3CCN(C)CC3)nc(Sc3ccc(NC(=O)C4CC4)cc3)n2)n[nH]1 [tozasertib]
Procedure, shortened: as §1

doramapimod = compound: Cc1ccc(-n2nc(C(C)(C)C)cc2NC(=O)Nc2ccc(OCCN3CCOCC3)c3ccccc23)cc1 [doramapimod]
Procedure, shortened: as §1

bafetinib = compound: Cc1ccc(NC(=O)c2ccc(CN3CC[C@H](N(C)C)C3)c(C(F)(F)F)c2)cc1Nc1nccc(-c2cncnc2)n1 [bafetinib]
Procedure, shortened: as §1

[2] = compound: Cc1cccc(CC(=O)N2CCc3c2ccc(-c2cn(C)c4ncnc(N)c24)c3F)n1
Procedure, shortened: as §1

nilotinib = compound: Cc1cn(-c2cc(NC(=O)c3ccc(C)c(Nc4nccc(-c5cccnc5)n4)c3)cc(C(F)(F)F)c2)cn1 [nilotinib]
Procedure, shortened: as §1

[3] = compound: Cc1nc(Nc2n[nH]c3c2CN(C(=O)N[C@H](CN(C)C)c2ccccc2)C3(C)C)c2sccc2n1
Procedure, shortened: as §1

dasatinib = compound: Cc1nc(Nc2ncc(C(=O)Nc3c(C)cccc3Cl)s2)cc(N2CCN(CCO)CC2)n1 [dasatinib]
Procedure, shortened: as §1

[4] = compound: Cc1ncc(-c2ccnc(Nc3ccc(S(C)(=O)=O)cc3)n2)n1C(C)C
Procedure, shortened: as §1

[5] = compound: Cn1cc(-c2ccc3c(c2)CCN3C(=O)Cc2cccc(C(F)(F)F)c2)c2c(N)ncnc21
Procedure, shortened: as §1

quisinostat = compound: Cn1cc(CNCC2CCN(c3ncc(C(=O)NO)cn3)CC2)c2ccccc21 [quisinostat]
Procedure, shortened: as §1

tipifarnib = compound: Cn1cncc1[C@@](N)(c1ccc(Cl)cc1)c1ccc2c(c1)c(-c1cccc(Cl)c1)cc(=O)n2C [tipifarnib]
Procedure, shortened: as §1

[6] = compound: NC(=O)Nc1cc(-c2cccc(F)c2)sc1C(=O)N[C@H]1CCCNC1
Procedure, shortened: as §1

[7] = compound: NC(=O)c1cnc(N[C@@H]2CCCC[C@@H]2N)nc1Nc1cccc(-n2nccn2)c1
Procedure, shortened: as §1

[8] = compound: NC1(c2ccc(-c3nc4ccn5c(=O)[nH]nc5c4cc3-c3ccccc3)cc2)CCC1
Procedure, shortened: as §1

Sequence of UniProt Q15067 (Q15067 whole entry, looked up): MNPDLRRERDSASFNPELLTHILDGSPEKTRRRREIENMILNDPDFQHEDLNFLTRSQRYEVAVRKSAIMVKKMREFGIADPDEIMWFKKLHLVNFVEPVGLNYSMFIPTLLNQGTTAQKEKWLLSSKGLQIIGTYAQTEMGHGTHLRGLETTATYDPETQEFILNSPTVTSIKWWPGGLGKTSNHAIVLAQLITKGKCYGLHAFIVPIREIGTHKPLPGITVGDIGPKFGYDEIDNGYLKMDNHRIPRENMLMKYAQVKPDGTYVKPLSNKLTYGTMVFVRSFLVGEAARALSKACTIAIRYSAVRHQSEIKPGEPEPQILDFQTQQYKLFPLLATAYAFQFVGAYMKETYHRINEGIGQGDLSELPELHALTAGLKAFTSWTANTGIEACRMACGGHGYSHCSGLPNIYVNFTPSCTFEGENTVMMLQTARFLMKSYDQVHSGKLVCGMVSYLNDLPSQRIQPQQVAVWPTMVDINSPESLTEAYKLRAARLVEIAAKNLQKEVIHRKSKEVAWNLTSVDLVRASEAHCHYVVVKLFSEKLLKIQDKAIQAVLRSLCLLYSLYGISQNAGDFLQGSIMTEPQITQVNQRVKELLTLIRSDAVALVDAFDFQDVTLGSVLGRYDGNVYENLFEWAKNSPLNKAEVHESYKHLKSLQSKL
Sequence of UniProt P07311 (P07311 whole entry, looked up): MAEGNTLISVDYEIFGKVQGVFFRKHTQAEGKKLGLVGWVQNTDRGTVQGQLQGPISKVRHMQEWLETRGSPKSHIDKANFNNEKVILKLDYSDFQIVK
Sequence of UniProt P04083 (P04083 whole entry, looked up): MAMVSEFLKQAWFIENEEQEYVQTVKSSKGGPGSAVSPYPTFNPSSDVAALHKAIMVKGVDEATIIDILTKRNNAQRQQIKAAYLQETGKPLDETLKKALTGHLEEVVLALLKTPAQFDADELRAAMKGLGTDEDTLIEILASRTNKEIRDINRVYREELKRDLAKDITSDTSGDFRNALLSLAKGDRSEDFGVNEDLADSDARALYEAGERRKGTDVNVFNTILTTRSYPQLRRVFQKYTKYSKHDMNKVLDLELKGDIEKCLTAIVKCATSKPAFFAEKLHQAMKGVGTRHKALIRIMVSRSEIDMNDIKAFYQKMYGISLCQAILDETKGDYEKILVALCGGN

| Target | log2 fold change (lapatinib) | log2 fold change (pictilisib) | log2 fold change (crizotinib) | log2 fold change [1] | log2 fold change (duvelisib) | log2 fold change (gandotinib) | log2 fold change (tozasertib) | log2 fold change (doramapimod) | log2 fold change (bafetinib) | log2 fold change [2] | log2 fold change (nilotinib) | log2 fold change [3] | log2 fold change (dasatinib) | log2 fold change [4] | log2 fold change [5] | log2 fold change (quisinostat) | log2 fold change (tipifarnib) | log2 fold change [6] | log2 fold change [7] | log2 fold change [8] |
| --- | --- | --- | --- | --- | --- | --- | --- | --- | --- | --- | --- | --- | --- | --- | --- | --- | --- | --- | --- | --- |
| ACOX1 isoform 2 (UniProt Q15067) | -0.003 | -0.003 | -0.004 | -0.112 | -0.012 | 0.167 | 0.043 | 0.024 | -0.01 | 0.054 | 0.104 | 0.005 | 0.065 | -0.011 | 0.019 | 0 | -0.042 | -0.018 | -0.039 | 0 |
| ACYP1 (UniProt P07311) | -0.001 | -0.044 | 0.024 | 0.236 (active) | 0.005 | -0.051 | 0.016 | 0.009 | 0.005 | -0.091 | -0.014 | 0.019 | 0.022 | -0.028 | 0.014 | 0.024 | 0.019 | -0.029 | -0.013 | 0.039 |
| AGO4 (UniProt Q9HCK5) | 0.013 | -0.076 | -0.01 | -0.113 | 0.014 | 0.048 | -0.001 | -0.014 | -0.004 | 0.002 | -0.152 | 0.07 | 0 | 0.004 | -0.022 | -0.037 | 0.005 | 0.015 | 0.014 | -0.002 |
| ANXA1 (UniProt P04083) | 0.005 | 0.013 | 0.018 | -0.013 | 0.016 | -0.005 | 0.012 | 0.008 | 0.038 | 0.028 | -0.01 | -0.009 | -0.009 | -0.006 | -0.006 | 0.034 | 0.026 | -0.015 | 0.003 | 0.009 |
